# Compound activity deposited in PubChem by National Center for Advancing Translational Sciences (NCATS).
# A selection: hits, their analogues and other compounds. The true share with any hit is near 18%.
# TDP1 inh – qHTS Assay for Inhibitors of Tyrosyl-DNA Phosphodiesterase (TDP1); recombinant TDP1, AlphaScreen DNA substrate cleavage; Potency, µM (series often up to 130 µM), for the others: at the top dose activity change, negative = inhibition, most hits filed as inhibitors; Tyrosyl-DNA phosphodiesterase 1 (Homo sapiens), Q9NUW8; 350,000 tested, 0.28% active; AID 485290, 2010; note: potency is the fitted concentration of half-maximal effect; % is set by controls: 0 for no effect and ±100 for the full control effect; nearly all actives have a fitted effect of over 40% in size
# Target sequence (Q9NUW8 whole entry, looked up): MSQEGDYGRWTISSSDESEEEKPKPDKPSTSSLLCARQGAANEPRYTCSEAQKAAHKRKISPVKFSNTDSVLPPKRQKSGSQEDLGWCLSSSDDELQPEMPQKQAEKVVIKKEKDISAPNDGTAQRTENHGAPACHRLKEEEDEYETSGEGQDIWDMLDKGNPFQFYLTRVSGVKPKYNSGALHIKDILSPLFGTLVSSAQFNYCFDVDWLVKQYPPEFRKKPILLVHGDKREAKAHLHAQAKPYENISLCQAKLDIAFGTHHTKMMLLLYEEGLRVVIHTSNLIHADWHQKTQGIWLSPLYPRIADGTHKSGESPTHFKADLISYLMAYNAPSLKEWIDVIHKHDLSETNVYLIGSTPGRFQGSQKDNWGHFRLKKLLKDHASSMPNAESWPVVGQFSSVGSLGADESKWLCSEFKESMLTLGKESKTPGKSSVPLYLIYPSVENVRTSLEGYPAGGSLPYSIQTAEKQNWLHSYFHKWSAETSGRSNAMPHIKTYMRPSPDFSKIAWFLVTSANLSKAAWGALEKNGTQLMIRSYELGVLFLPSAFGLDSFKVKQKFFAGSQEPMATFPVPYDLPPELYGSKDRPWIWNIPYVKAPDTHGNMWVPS
#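 Recombinant human Tdp1 (E. coli-expressed, 1 nM final) preincubated with compounds 15 min at room temperature, then 5'-biotin/3'-phosphotyrosine-FITC DNA substrate (15 nM final) added for 5 min. AlphaScreen beads (10 ug/ml final) added 10 min; cleavage lowers signal.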
# HepG2 viability – qHTS for Inhibitors of TGF-b: Cytotox Counterscreen | HepG2 CAGA-GFP viability, ATP luminescence, 18 h | Potency, µM (doses to about 46.1 µM), for the others: at the top dose activity change, negative = cytotoxicity, usual class: cytotoxic | 410,000 tested, 0.76% active | AID 588856, 2011; note: potency is the fitted concentration of half-maximal effect
#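 CellTiter-Glo luminescence gave cytotoxicity after 18 hours at 37 degrees C. The cells were HepG2 CAGA-GFP in 1% FBS DMEM, stimulated with 500 pg/mL TGF-beta after compound addition. %Activity was normalised to no-cell wells (complete cell-killing) and DMSO (no toxicity), and curves were fitted and classified.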
# TGFb inhibitor – qHTS for Inhibitors of TGF-b | HepG2 CAGA-GFP TGF-b/SMAD3 reporter, GFP fluorescence, 18 h; TGF-beta stimulated, 500 pg/mL final | Potency, µM (titrated, usually from 46.1 µM), for the others: at the highest dose activity, negative = inhibition, usual class: inhibitors | 410,000 tested, 1.2% active | AID 588855, 2011; note: potency is the fitted concentration of half-maximal effect; % is set by controls: 0 for no effect and ±100 for the full control effect; nearly all actives have a fitted effect of over 65% in size
#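 Per well, imaged GFP fluorescence of HEPG2 CAGA-GFP cells gives the signal; cells get compound, then TGF-beta (500 pg/mL final), 18 h at 37 degrees C; %Activity versus -TGF-beta and +DMSO controls.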
# IL1B secr inh – qHTS for Inhibitors of Inflammasome Signaling: IL-1-beta AlphaLISA Primary Screen | AID 743279, 2014 | THP-1 LPS/ATP IL-1B secretion, AlphaLISA, 16 h; stronger effect = lower value | 360,000 tested, 4.7% active | activity change, % at 57.5 µM; in the data active = activity change below about -50%; inconclusive = mostly about -30% to -49%; note: % is set by controls: 0 for no effect and ±100 for the full control effect
#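 THP-1 cells pretreated 1 hr with compounds (up to 57.5 uM final), then stimulated with LPS (250 ng/mL final) plus ATP (1.25 mM final); secreted IL-1B measured by AlphaLISA after 16 hr, decreased signal indicating inhibition.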
# TDP1 cell noCPT – qHTS for Inhibitors of human tyrosyl-DNA phosphodiesterase 1 (TDP1): qHTS in cells in absence of CPT | Potency, µM (titrated, usually from 46.2 µM), for the others: at the highest dose activity change, negative = growth inhibition, hits mostly inhibitors | DT40 Tdp1-/- hTDP1 cells, no CPT, ATP luminescence, 48 h | 420,000 tested, 15% active; note: potency is the fitted concentration of half-maximal effect; % is set by controls: 0 for no effect and ±100 for the full control effect; nearly all actives have a fitted effect of over 55% in size
#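 No-CPT arm: Tdp1-/-;hTDP1 DT40 cells (400/well) plus compounds, incubated ≥48 hr at 37 °C. Readout CellTiter-Glo luminescence.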
# DT40 TDP1 CPT – qHTS for Inhibitors of human tyrosyl-DNA phosphodiesterase 1 (TDP1): qHTS in cells in presence of CPT; AID 686979, 2013; Potency, µM (series often up to 46.2 µM), for inactives: at the highest dose activity change, negative = growth inhibition, hits mostly inhibitors; chicken DT40 Tdp1-/-;hTDP1 cells + 20 nM CPT, ATP luminescence, 48 h; 420,000 tested, 12% active; note: potency is the fitted concentration of half-maximal effect; % is set by controls: 0 for no effect and ±100 for the full control effect; nearly all actives have a fitted effect of over 55% in size
#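 Chicken DT40 Tdp1-/- cells stably complemented with human TDP1 were seeded at 400 cells/well in medium containing 20 nM camptothecin, exposed to pin-transferred compounds, and grown at 37 °C for at least 48 hr. Viability was read as ATP luminescence.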
# Active calls of the source: *; i = inactive; u = inconclusive; x = no result given; [ ] = dose if it differs, or a comment. Unless noted, calls come from the whole dose curve; as a rule, active = well fitted curve in the direction sought with a large enough effect; inconclusive = small, poorly fitted or top-dose-only effect, or another doubt; inactive = no such curve, though single readings can be large; an effect the other way counts as inactive or inconclusive.
SMILES,TDP1 inh,HepG2 viability,TGFb inhibitor,IL1B secr inh,TDP1 cell noCPT,DT40 TDP1 CPT
FC(F)(F)c1cccc(NC(=S)NC(c2ccccc2)c2ccccc2)c1,-3%,-48%,u,-1,5.2µM*,3.7µM*
COc1cccc(Nc2nc(CN3CCOCC3)nc3sc4c(c23)CCCC4)c1,8%,-2%,27%,u,21µM*,16µM*
COc1ccc(-c2cc(C3CCN(c4ccc(C(C)=O)cc4[N+](=O)[O-])CC3)[nH]n2)cc1,10%,-39%,-23%,-71*,5.2µM*,5.8µM*
COc1ccccc1CCNC(=O)CCc1c(C)c2cc3c(C)coc3c(C)c2oc1=O,5%,-6%,-13%,x,u,u
Cc1c(C(=O)NCCN2CCCC(O)C2)oc2c(F)cccc12 (configuration not stated),4%,-14%,-2%,u,2%,-2%
O=C(CN1C2=NCCCN2c2ccccc21)c1cccc(Br)c1,5%,-38%,u,-26,23µM*,u
O=C(O)c1cccc2c1Cc1cc(Cl)ccc1-2,x,11%,39%,9,-22%,u
Cc1cc(C)c2nc(C)cc(Nc3ccc(C(=O)NCCO)cc3)c2c1,-2%,-16%,u,-90*,u,-5%
O=C(CBr)Nc1c2c(nn1-c1ccccc1)CSC2,3%,-5%,1%,0,-20%,-3%
CCc1nc2ccc(C(=O)NCCNC(C)=O)cn2c1N(C)Cc1ccc(OC)cc1,x,-12%,5%,-6,-10%,-7%
COc1ccc(/C=C(/NC(=O)c2ccco2)C(=O)Nc2ccc(C(=O)O)cc2)cc1,0%,9%,17%,-11,0%,-1%
O=C(C1CCCCC1)N1C[C@H](n2cc(-c3ccc(F)cc3)nn2)[C@@H](O)C[C@@H]1c1ccc(Cl)cc1,x,-45%,u,-56*,16µM*,u
O=C(CSc1ccc2nnc(-c3ccccn3)n2n1)Nc1ccccc1F,7%,30%,12%,-1,u,-2%
Cc1cc2c(nc1C)CCCN2C[C@@H](C)O/N=C1/[C@H]2CCn3c(=O)n(-c4ccccc4)c(=O)n3[C@H]2[C@H](O)[C@@H]2O[C@H]12,3%,1%,-23%,-54*,u,u
CC1Cc2ccccc2N1C(=O)/C=C/c1cccc(F)c1 (configuration not stated),7%,6%,5%,-69*,-29%,0%
COc1ccc(CNC(=O)c2ccc3c(=O)n(-c4ccccc4)c(=O)[nH]c3c2)cc1,6%,-31%,0%,14,-7%,8%
CC1(C(=O)Nc2ccccc2)Cc2c(-c3cccc(C(N)=O)c3)ccnc2O1 (configuration not stated),x,-22%,13%,-9,-21%,u
COc1ccc(S(=O)(=O)n2nc(-c3ccc(Cl)cc3)cc2N)cc1OC,1%,-40%,u,-2,u,u
CC1CCc2c(sc3nnn(Cc4ccccc4)c(=O)c23)C1 (configuration not stated),-5%,-21%,-11%,x,u,u
Cc1ccccc1-n1nc(C)c2cc(C(=O)N3CCN(S(=O)(=O)c4ccc(F)cc4)CC3)sc21,-2%,-19%,u,-10,18µM*,10µM*
COCCOC(=O)c1[nH]c2c(c1C)C(=O)CC(c1ccc(OC)c(OC)c1)C2 (configuration not stated),x,-23%,-4%,-14,-28%,u
Cc1nn(-c2ccccc2)c(C)c1Cc1ccc(O)cc1,x,-19%,-19%,-6,u,u
S=C1NC[C@H](CC2CCCCC2)N1CCCCC1CCCCC1,5%,-19%,-13%,4,u,16µM*
CCCCc1c(O)c2ccccc2n(CCCC)c1=O,3%,-4%,25%,23,u,18%
Cc1cc(NC(=O)CN(C)CC(=O)Nc2ccc(Cl)c(C(F)(F)F)c2)no1,-3%,-24%,-25%,-12,16µM*,15µM*
SMILES,TDP1 inh,HepG2 viability,TGFb inhibitor,IL1B secr inh,TDP1 cell noCPT,DT40 TDP1 CPT
O=C(C1CC1)N1CCc2cc(Br)cc(S(=O)(=O)NCCCN3CCCC3)c21,0%,-8%,-9%,11,-6%,18%
O=C1C(Cl)=C(NC(=O)c2ccccc2)C(=O)C(Cl)=C1NC(=O)c1ccccc1,x,-31%,11µM*,-99*,2.6µM*,1.3µM*
N#Cc1ccc2c(=O)n(-c3ccccc3)sc2c1,x,-57%,-34%,24,2.6µM*,3.3µM*
COc1cccc(-c2cc3nc(NCc4ccccc4F)n(C)c(=O)c3s2)c1,x,-26%,-22%,-15,16µM*,23µM*
CCOc1ccccc1CNC(=O)c1sc2ncccc2c1-n1cccc1,4%,-17%,u,x,16µM*,15µM*
CN1CCN(C(=O)c2ccc(N(Cc3ccc(Cl)cc3)S(C)(=O)=O)cc2)CC1,7%,-1%,14%,13,-12%,-7%
CCn1c(SCC(=O)NC2CCCCC2)nnc1-c1cc2cccc(OC)c2o1,0%,-4%,-9%,-26,23µM*,u
CCCCn1c(CCCNC(=O)c2ccco2)nc2ccccc21,4%,-2%,-2%,36,15µM*,u
O=[N+]([O-])c1ccccc1S(=O)(=O)NCCSc1ccccc1,6%,-10%,-1%,5,-25%,8%
CC(=O)Nc1cccc(-c2ccnc3c2CC(C(=O)Nc2ccc(C(C)C)cc2)O3)c1 (configuration not stated),x,-7%,16%,-51*,12µM*,21µM*
CCCCNc1c(-c2cccc(-c3ccc(OC)cc3)c2)nc2ccc(C)cn12,9%,-55%,u,-100*,18µM*,23µM*
COc1ccc2cc(OCC(=O)NNC(=O)Nc3ccc(F)cc3)ccc2c1,-4%,-3%,-3%,0,-12%,-10%
Cc1cc(C(=O)CSc2nnc3ccccn23)c(C)n1-c1ccccc1,6%,-27%,7%,5,23µM*,u
CCOC(=O)N1CCN(C(=O)CSc2nc3c(cnn3-c3ccc(Cl)cc3)c(=O)[nH]2)CC1,5%,2%,1%,17,26µM*,21µM*
COc1cc(/C=C2/SC(=S)N(CC(=O)Nc3cccnc3)C2=O)cc(OC)c1OC,6%,-10%,5%,0,-11%,-6%
O=c1c2ccccc2nc2n1CCCCC2,5%,0%,-1%,19,-13%,-8%
